# Test results reported in PubChem BioAssay AID1159580 (chemical genetic matrix, 2015).
# Where “and” joins values, the source holds several entries; their conditions need not be identical. Equal values may be shown once. Screen size: about 5,500 compounds; about 2,000 (36%) were called active. About 18% were inconclusive and are not listed. Some of the results follow. A number with no mark means an inactive call. Cut-off read from the data, not from the text of the source: active = normalized growth mostly below about 0.91 (no sharp cut-off); inconclusive = no clear call, values can overlap the other calls; inactive = mostly above about 0.92.
# Experiment: chemical genetic growth profiling, strain panel (AID 1159580);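 note: tested at 20 µM; growth read once vehicle control cultures reached saturation at 30 °C; 1 = growth at the plate median or of vehicle wells; lower values mean less growth of the strain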
# Settings: S. cerevisiae deletion strains, growth OD
compound,measurement,setting,value
O=C1C=CC(=O)c2c(O)cccc21,normalized growth,"locus YAL021C, strain ccr4, active compounds read low",1.01
same,normalized growth,"locus YAL026C, strain drs2, active compounds read low",0.951
same,normalized growth,"locus YAL030W, strain snc1, active compounds read low",0.965
same,normalized growth,"locus YBL061C, strain skt5, active compounds read low",0.976
same,normalized growth,"locus YBR009C, strain hhf1, active compounds read low",0.966
same,normalized growth,"locus YBR021W, strain FUR4, active compounds read low",1.09
same,normalized growth,"locus YBR023C, strain chs3, active compounds read low",0.973
same,normalized growth,"locus YBR171W, strain sec66, active compounds read low",1
same,normalized growth,"locus YBR229C, strain ROT2, active compounds read low",0.955
same,normalized growth,"locus YBR231C, strain swc5, active compounds read low",0.876 (active)
same,normalized growth,"locus YBR279W, strain paf1, active compounds read low",0.974
same,normalized growth,"locus YCL011C, strain gbp2, active compounds read low",0.978
same,normalized growth,"locus YCL016C, strain dcc1, active compounds read low",0.975
same,normalized growth,"locus YCL029C, strain bik1, active compounds read low",0.983
same,normalized growth,"locus YCL069W, strain vba3, active compounds read low",0.971
same,normalized growth,"locus YCR088W, strain abp1, active compounds read low",0.981
same,normalized growth,"locus YDL005C, strain med2, active compounds read low",1
same,normalized growth,"locus YDL035C, strain GPR1, active compounds read low",0.993
same,normalized growth,"locus YDL040C, strain nat1, active compounds read low",1
same,normalized growth,"locus YDL074C, strain BRE1, active compounds read low",1.02
same,normalized growth,"locus YDL101C, strain DUN1, active compounds read low",0.966
same,normalized growth,"locus YDL134C, strain PPH21, active compounds read low",0.967
same,normalized growth,"locus YDL185W, strain tfp1, active compounds read low",0.961
same,normalized growth,"locus YDL192W, strain arf1, active compounds read low",0.972
same,normalized growth,"locus YDR001C, strain nth1, active compounds read low",0.991
same,normalized growth,"locus YDR069C, strain doa4, active compounds read low",0.956
same,normalized growth,"locus YDR101C, strain arx1, active compounds read low",1.03
same,normalized growth,"locus YDR137W, strain rgp1, active compounds read low",0.708 (active)
same,normalized growth,"locus YDR159W, strain sac3, active compounds read low",0.838 (active)
same,normalized growth,"locus YDR162C, strain NBP2, active compounds read low",0.912
same,normalized growth,"locus YDR195W, strain ref2",1.03
same,normalized growth,"locus YDR297W, strain sur2, active compounds read low",1.01
same,normalized growth,"locus YDR318W, strain mcm21, active compounds read low",0.962
same,normalized growth,"locus YDR334W, strain swr1, active compounds read low",0.879 (active)
same,normalized growth,"locus YDR335W, strain msn5, active compounds read low",0.975
same,normalized growth,"locus YDR388W, active compounds read low",0.99
same,normalized growth,"locus YDR392W, strain spt3, active compounds read low",0.596 (active)
same,normalized growth,"locus YDR502C, strain sam2, active compounds read low",1.01
same,normalized growth,"locus YEL003W, strain gim4, active compounds read low",0.969
same,normalized growth,"locus YEL037C, strain rad23, active compounds read low",0.973
same,normalized growth,"locus YEL061C, strain CIN8 (second series), active compounds read low",0.983
same,normalized growth,"locus YEL061C, strain CIN8, active compounds read low",0.982
same,normalized growth,"locus YER015W, strain faa2, active compounds read low",0.956
same,normalized growth,"locus YER016W, strain bim1, active compounds read low",1.02
same,normalized growth,"locus YER110C, active compounds read low",0.972
same,normalized growth,"locus YER111C, strain swi4, active compounds read low",1.13 [resistant] (active)
same,normalized growth,"locus YER155C, strain BEM2 (second series), active compounds read low",0.766 (active)
same,normalized growth,"locus YER155C, strain BEM2, active compounds read low",1
same,normalized growth,"locus YER167W, strain BCK2, active compounds read low",0.984
same,normalized growth,"locus YFR010W, strain ubp6, active compounds read low",0.907
same,normalized growth,"locus YGL078C, strain dbp3, active compounds read low",1.04
same,normalized growth,"locus YGL086W, strain mad1, active compounds read low",1.02
same,normalized growth,"locus YGL167C, strain pmr1, active compounds read low",0.961
same,normalized growth,"locus YGL173C, strain kem1, active compounds read low",0.938
same,normalized growth,"locus YGL227W, strain vid30, active compounds read low",1.04
same,normalized growth,"locus YGL240W, strain doc1, active compounds read low",0.817 (active)
same,normalized growth,"locus YGL248W, strain PDE1, active compounds read low",0.955
same,normalized growth,"locus YGL253W, strain hxk2, active compounds read low",0.979
same,normalized growth,"locus YGR078C, strain PAC10, active compounds read low",0.958
same,normalized growth,"locus YGR135W, strain pre9, active compounds read low",0.966
same,normalized growth,"locus YGR229C, strain SMI1, active compounds read low",0.97
same,normalized growth,"locus YGR252W, strain gcn5, active compounds read low",1.03
same,normalized growth,"locus YHR013C, strain ard1, active compounds read low",0.894
same,normalized growth,"locus YHR027C, strain rpn1, active compounds read low",0.954
same,normalized growth,"locus YHR030C, strain SLT2, active compounds read low",0.993 and 0.875
same,normalized growth,"locus YHR079C, strain IRE1 (second series), active compounds read low",0.997
same,normalized growth,"locus YHR079C, strain IRE1, active compounds read low",0.972
same,normalized growth,"locus YHR094C, strain hxt1, active compounds read low",1
same,normalized growth,"locus YHR129C, strain ARP1, active compounds read low",0.991
same,normalized growth,"locus YHR142W, strain chs7, active compounds read low",0.992
same,normalized growth,"locus YHR200W, strain rpn10, active compounds read low",0.963
same,normalized growth,"locus YIL066C, strain RNR3, active compounds read low",0.965
same,normalized growth,"locus YIL073C, strain SPO22, active compounds read low",0.933
same,normalized growth,"locus YIL125W, strain kgd1, active compounds read low",0.997
same,normalized growth,"locus YIR030C, strain dcg1, active compounds read low",1
same,normalized growth,"locus YJL092W, strain hpr5, active compounds read low",0.987
same,normalized growth,"locus YJL095W, strain BCK1 (second series), active compounds read low",0.946
same,normalized growth,"locus YJL095W, strain BCK1, active compounds read low",0.903 and 0.941
same,normalized growth,"locus YJL115W, strain asf1, active compounds read low",0.969
same,normalized growth,"locus YJL129C, strain trk1, active compounds read low",1.02
same,normalized growth,"locus YJL134W, strain LCB3, active compounds read low",0.984
same,normalized growth,"locus YJL154C, strain vps35, active compounds read low",0.974
same,normalized growth,"locus YJL164C, strain tpk1, active compounds read low",0.953
same,normalized growth,"locus YJL166W, strain qcr8, active compounds read low",0.935
same,normalized growth,"locus YJL168C, strain set2, active compounds read low",0.988
same,normalized growth,"locus YJL187C, strain SWE1 (second series), active compounds read low",0.964
same,normalized growth,"locus YJL187C, strain SWE1, active compounds read low",0.987
